PubChem BioAssay (Tox21)
Several values for one entry are separate records, joined by “and”; a condition that tells them apart may be missing. Equal values may be shown once. Inconclusive results are not listed. Entries that show only a call come without a potency. More than one record can exist for a structure, and the calls need not agree. Activity calls are given as the source filed them. The call rests on the fitted dose curve; in most records, active means well fitted cell-killing curve with a large enough effect in the repeat runs; inconclusive means weak or mixed curves, or effect the other way; inactive means no such curve, though single readings can be large or run the other way.

assay: qHTS assay to identify small molecule agonists of the farnesoid-X-receptor (FXR) signaling pathway - cell viability counter screen (AID 743218); conditions: FXR-bla HEK293T viability, CellTiter-Glo luminescence, 16 h; series mostly up to 62.6 µM; further: nearly all actives have a fitted effect of over 45% in size
Source text: U.S. Tox21 Program National Center for Advancing Translational Sciences [NCATS] NIH Chemical Genomics Center [NCGC] U.S. Environmental Protection Agency [EPA] National Institutes of Environmental Health Sciences [NIEHS] National Toxicology Program [NTP] U.S. Food and Drug Administration [FDA] Tox21 Assay Overview: The farnesoid-X-receptor (FXR), a nuclear hormone receptor, is highly expressed in liver, intestine, kidney and adrenal cortex. Natural ligands of FXR are the bile acids (Cholic acid, Chenodeoxy cholic acid etc). FXR is an important regulator of diverse metabolic pathways, including the bile acid homeostasis, lipid and glucose metabolisms. FXR regulates the expression of target genes by binding either as a monomer or as a heterodimer with the retinoid X receptor (RXR). Numerous studies have reported that FXR exerts protective function during cholestasis, diabetes, liver regeneration, and cancer. To identify compounds that activate FXR signaling, GeneBLAzer FXR-UAS-bla HEK 293T cell line (Invitrogen, Carlsbad, CA) containing a beta-lactamase reporter gene under the control of a UAS response element was used to screen the Tox21 10K compound library. The cytotoxicity of the Tox21 compound library against the FXR-bla cell line was tested in parallel by measuring the cell viability using CellTiter-Glo assay in the same wells.
Tox21 Assay Protocol Summary: FXR-bla cells were dispensed at 5000 cells/5uL/well in 1536-well black wall/clear bottom plates using a Multidrop Combi (Thermo Fisher Scientific, Waltham, MA) dispenser. After the assay plates were incubated at 37 C and 5% CO2 for 5 h, 23 nL of compounds dissolved in DMSO, positive controls or DMSO only was transferred to the assay plate by a Pintool station (Kalypsys, San Diego, CA). The assay plates were incubated at 37C for 16 h. After 1 uL of LiveBLAzerTM B/G FRET substrate was added using a Bioraptr Flying Reagent Dispenser (FRD) workstation (Beckman Coulter, Indianapolis, IN), the plates were incubated at room temperature for 2 h, and fluorescence intensity was measured by an Envision plate reader (PerkinElmer, Shelton, CT). For cell viability readout that measures cytotoxicity, 4uL/well of CellTiter-Glo reagent was added into the assay plates using a Bioraptr FRD. After 30 min incubation at room temperature, the luminescence intensity in the plates was measured using a ViewLux plate reader (PerkinElmer).
Potency means the concentration at half of the fitted maximal effect.

Compound	Potency
Nc1cccc(N)c1	inactive
C=C(C)OC(C)=O	inactive
CCCCOC(=O)CCCCCCCCC(=O)OCCCC	inactive
CCN1CCCC1=O	inactive
C#C[C@]1(O)CC[C@H]2[C@@H]3CCc4cc(O)ccc4[C@H]3CC[C@@]21C	inactive
COC(=O)c1ccc(C=O)cc1	inactive
CC(=O)c1ccc(S(=O)(=O)NC(=O)NC2CCCCC2)cc1	inactive
COCC(C)N (stereo not given)	inactive
CCCCNC(=O)NS(=O)(=O)c1ccc(N)cc1	inactive
CCn1cc(C(=O)O)c(=O)c2ccc(C)nc21	inactive
CCOCCO	inactive
Cc1c(N(C)C)c(=O)n(-c2ccccc2)n1C	inactive
NC(=O)OCC(COC(N)=O)c1ccccc1	inactive
CC(=O)Oc1ccccc1C(=O)O	inactive
CCCCC/C(C=O)=C\c1ccccc1	inactive
COc1ccc(C(=O)c2ccccc2)c(O)c1	inactive
NCCNc1cccc2ccccc12	43.6 µM (active) and 30.2 µM (active) and inactive
COC(=O)C1CCC(C(=O)OC)CC1 (stereo not given)	inactive
CCc1cc(C(N)=S)ccn1	inactive
CC(C)(C)NCC(O)c1ccc(O)c(CO)c1 (stereo not given)	inactive

Compound	Potency
O=c1c(-c2ccc(O)cc2)coc2cc(O)cc(O)c12	inactive
C=C(C)C(N)=O	inactive
C/C=C/c1ccc(O)c(OC)c1	inactive
CCCCOCCOCCOC(C)=O	inactive
C[C@]12C=CC(=O)C=C1CC[C@@H]1[C@@H]2C(=O)C[C@@]2(C)[C@H]1CC[C@]2(O)C(=O)CO	inactive
Cn1cnc2c1c(=O)[nH]c(=O)n2C	inactive
NC(=O)N/N=C/c1ccc([N+](=O)[O-])o1	inactive
CC1=NN(c2ccccc2)C(=O)C1	inactive
c1ccc2[nH]c(-c3cscn3)nc2c1	inactive
CN(C)Cc1cc(CN(C)C)c(O)c(CN(C)C)c1	inactive
C[C@]12C[C@H](O)[C@H]3[C@@H](CCC4=CC(=O)CC[C@@]43C)[C@@H]1CC[C@@H]2C(=O)CO	inactive
N[C@@H](Cc1c[nH]c2ccc(O)cc12)C(=O)O	inactive
COc1ccccc1NC(=O)CC(C)=O	inactive
O=C1OC(c2ccc(O)cc2)(c2ccc(O)cc2)c2ccccc21	inactive
CCCCCCCCCCCCCCCCCC(=O)OCC(O)CO (stereo not given)	inactive
OCCCc1ccccc1	inactive
C1CNCCN1	inactive
CCN(CC)CCOC(=O)c1ccc(N)cc1	inactive
CCCCOCCOCCSC#N	inactive
O=C(O)CN(CC(=O)O)CC(=O)O	inactive
